Bioassay records: PubChem, National Center for Advancing Translational Sciences (NCATS)
Sampled rows, rich in hits. Any-hit rate of the full collection: about 21%.
ClpP mod – qHTS Assay for Activators of ClpP. ATP-dependent Clp protease proteolytic subunit (Bacillus subtilis (strain 168)), P80244. purified B. subtilis ClpP, FRET peptide cleavage, 20 min. Potency, µM (top dose mostly 57.5 µM), for the others: top-dose activity change, negative = active. actives 1.9% (n = 340,000). AID 651965, 2013; active = well fitted falling curve with a large enough effect; inconclusive = small, poorly fitted or top-dose-only effect; inactive = no such curve, though single readings can be large or run the other way; also: potency is read from the fitted curve at half-maximal effect; the source files actives as falling curves though it sought activators and does not explain the sign; nearly all actives have a fitted effect of over 65% in size
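Purified B. subtilis ClpP, 10 microg/mL final in Tris/HCl pH8 with KCl, BSA, glycerol and Tween-20, cleaved an Abz/nitrotyrosine-quenched decapeptide. Fluorescence (ex 320, em 430) was read at 0 and 20 min at room temperature. Delta was normalized to 5.8 microM ADEP and DMSO/no-enzyme controls.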
DT40 TDP1 no CPT – qHTS for Inhibitors of human tyrosyl-DNA phosphodiesterase 1 (TDP1): qHTS in cells in absence of CPT; DT40 Tdp1-/- hTDP1 cells, no CPT, ATP luminescence, 48 h; Potency, µM (series often up to 46.2 µM), for inactives: at the top dose activity change, negative = growth inhibition, hits mostly inhibitors; actives 15% (n = 420,000); also: potency is read from the fitted curve at half-maximal effect; % is scaled to controls: 0 for no effect and ±100 for the full control effect; nearly all actives have a fitted effect of over 55% in size
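Seeded 400 DT40-hTDP1 cells/well (vehicle DMSO, no 20 nM CPT); pinned compounds; ≥48 hr at 37 °C; CellTiter-Glo luminescence as viability measure.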
DRD3 antagonist – D3 dopamine receptor (human) antagonism; AID 652054; max response, negative = inhibition, %; actives 2.5% (n = 360,000); P35462; D3R cells, DiscoveRx beta-arrestin luminescence, antagonist mode; hits give low values; in the data active = max response below about -50%; inconclusive = no clear call, values can overlap the other calls; also: % is scaled to controls: 0 for no effect and ±100 for the full control effect
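Cells expressing the human receptor were seeded at 1500 cells/well, incubated overnight at 37 degrees C in 5% CO2, then exposed to library compounds with dopamine controls for 90 minutes at 37 degrees C before luminescent detection.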
TDP1 cell CPT – DT40-hTDP1 cell growth loss with CPT; actives 12% (n = 420,000); chicken DT40 Tdp1-/-;hTDP1 cells + 20 nM CPT, ATP luminescence, 48 h; Potency, µM (titrated, usually from 46.2 µM), without a hit: at the highest dose activity change, negative = growth inhibition, hits mostly inhibitors; AID 686979; also: potency is read from the fitted curve at half-maximal effect; % is scaled to controls: 0 for no effect and ±100 for the full control effect; nearly all actives have a fitted effect of over 55% in size
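Cell growth measured by CellTiter-Glo luminescence after a minimum 48 h, 37 C compound exposure with 20 nM CPT in Tdp1-knockout DT40 cells stably expressing hTDP1, seeded 400/well; qHTS titration format.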
D3 ag – agonists of human D3 dopamine receptor | AID 652048 | actives 0.58% (n = 410,000) | D3R DiscoveRx beta-arrestin cells, luminescence, 90 min | P35462 | max activation, %; in the data active = max activation above about 30%; also: 0% is about no effect
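Cells at 1500/well, incubated overnight, then treated with pinned compounds (dopamine as control) for 90 min at 37 degrees C. DiscoveRx reagent added for 30 - 60 minutes at room temperature; luminescence read.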
IL1B secr inh – inflammasome signaling inhibition, IL-1 beta readout | THP-1 LPS/ATP IL-1B secretion, AlphaLISA, 16 h; hits give low values | activity change, % at 57.5 µM | actives 4.7% (n = 360,000); in the data active = activity change below about -50%; inconclusive = mostly about -30% to -49%; also: % is scaled to controls: 0 for no effect and ±100 for the full control effect
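Secreted IL-1B measured by AlphaLISA bead assay after 16 h compound exposure of THP-1 cells; compounds (final up to 57.5 uM) added 1 h before LPS (250 ng/mL) and ATP (1.25 mM) stimulation; lower signal means less secretion.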
The depositor's hits bear a star; ? = inconclusive; nt = no result given. Unless noted, calls follow the shape of the dose curve; as a rule, active = well fitted inhibition curve with a large enough effect; inconclusive = small, poorly fitted or top-dose-only effect; inactive = flat fitted curve, though single readings scatter.

SMILES | ClpP mod | DT40 TDP1 no CPT | DRD3 antagonist | TDP1 cell CPT | D3 ag | IL1B secr inh
COc1ccc(-c2ccc(NS(=O)(=O)c3ccc(NC(C)=O)cc3)cc2)nn1 | 0% | ? | nt | ? | 4 | nt
CCOC(=O)CC1CCCCN1C(=O)CCCn1nnnc1CN1CCC(C)CC1 (stereo not drawn) | -3% | -13% | -23 | ? | -15 | 14
C=CCC(CC=C)(CNC(=O)C(=O)Nc1cc(C)ccc1OC)c1ccc(OC)c(OC)c1 | -1% | 16µM* | nt | 8.2µM* | -2 | nt
CCN1CC=C2C(C#N)=C(N)C(C#N)(C#N)C(CCc3ccccc3)C2C1 (stereo not drawn) | 28µM* | ? | ? | ? | -6 | 39
Cc1oc(C(C)(C)C)cc1-c1cc(NC(=O)c2ccc([N+](=O)[O-])cc2)n[nH]1 | nt | ? | 4 | ? | -13 | -63*
O=S(=O)(Nc1cccc(F)c1)c1ccc2[nH]c3c(c2c1)CCCCC3 | -6% | ? | nt | 21µM* | -17 | nt
CC(C)c1ccc(S(=O)(=O)c2nnn3c2nc(NC2CCCC2)c2sccc23)cc1 | ? | -16% | nt | 9% | 10 | nt
COC(=O)c1ccc(-c2ccco2)n1Cc1cc(C)ccc1C | 32µM* | -12% | -22 | -19% | -4 | -5
O=C(c1ccc2c(c1)CCN2S(=O)(=O)c1ccccc1)N1CCN(c2ccccc2F)CC1 | -1% | -1% | 9 | -22% | -17 | 32
COc1cccc(OC)c1OCCCCN1CCC(Cc2ccccc2)CC1 | nt | 18µM* | -75* | ? | -21 | -77*
C[C@@]12C(=O)N(c3ccccc3)C(=O)N1[C@@H]1c3ccccc3OC[C@@H]1[C@H]2c1ccccc1 | -4% | ? | 92 | 16µM* | 2 | -6
Cc1ccc(OCCn2cc(/C=C(\C#N)C(=O)NCC3CCCO3)c3ccccc32)cc1C (stereo not drawn) | -1% | 7.3µM* | 41 | 13µM* | 4 | -6
CC(C)(C)[C@@H]1CCC(=O)N(CC[C@H](Sc2ccc(Br)cc2)c2ccccc2)CC1 | 0% | 11µM* | 0 | 18µM* | -22 | 0
C=CCN(C(=O)CCC(=O)Nc1cc(C)on1)C(C(=O)NC1CCCC1)c1ccc(CC)cc1 (stereo not drawn) | -25% | 15µM* | 4 | ? | 3 | -9
Cc1cccc(C(=O)NCC(=O)NCC(c2ccco2)N2CCCCC2)c1 (stereo not drawn) | -2% | -1% | -3 | -9% | -33 | 1
CS(=O)(=O)N(CC(=O)NCc1ccco1)c1cccc([N+](=O)[O-])c1 | -1% | -8% | -5 | -10% | -4 | 25
COc1ccc(NC(=O)c2cccc(N3C(=O)C4C5C=CC(C6CC56)C4C3=O)c2)c(OC)c1 (stereo not drawn) | 1% | ? | 20 | ? | 1 | -8
C=CC[C@H](CC(=O)N(CCO)Cc1ccccc1)C(=O)N[C@H](COC(=O)[C@H](CC=C)CC(=O)OC(C)(C)C)Cc1ccccc1 | -1% | 21µM* | -23 | 23µM* | -2 | -27
N#CCSc1nnc(COc2cccc3ccccc23)n1-c1ccccc1 | 0% | 21µM* | 43 | 16µM* | 0 | -68*
Cc1cccc(CN2C[C@]34CC[C@@H](C[C@@H]3S2(=O)=O)O4)c1 | -3% | 11% | 6 | 9% | -18 | 22
O=CNc1cc(-c2ccoc2)cn2c(-c3ccc(F)cc3)cnc12 | -21% | 23µM* | ? | 13µM* | -3 | 23
O=C(Nc1ccc2oc(-c3ccncc3)nc2c1)c1ccc([N+](=O)[O-])o1 | nt | 5.8µM* | -6 | 2.9µM* | -8 | -91*
Nc1c(N(Cc2ccccc2)C(=O)COc2ccc([N+](=O)[O-])cc2)c(=O)[nH]c(=O)n1Cc1ccccc1 | -1% | ? | 31 | 5.8µM* | 2 | 42
COc1cc2nc(N3CCN(c4cc(C)ccc4C)CC3)nc(N)c2cc1OC | nt | 7.3µM* | -25 | 8.2µM* | 12 | -97*
Cc1ccc(C)c(N2CCN(c3nc4ccccc4c(=O)n3-c3ccccc3)CC2)c1 | -1% | 9.2µM* | nt | 10µM* | -14 | nt
SMILES | ClpP mod | DT40 TDP1 no CPT | DRD3 antagonist | TDP1 cell CPT | D3 ag | IL1B secr inh
CC1=C(C(=O)Nc2ccc([N+](=O)[O-])cc2)C(c2cccc(C(F)(F)F)c2)NC(=S)N1c1ccccc1 (stereo not drawn) | -2% | 16µM* | -25 | 13µM* | -7 | ?
CCCCC1(C)Cc2ccccc2C(=S)N1 (stereo not drawn) | -2% | ? | -50* | 23µM* | -8 | -4
COc1ccc(NC(=O)CC2C(=O)N(c3ccc(Cl)cc3)C(=S)N2CCc2ccccn2)cc1 (stereo not drawn) | -4% | ? | -26 | 26µM* | -11 | -12
Cc1ccc2nc(COc3cccc(NC(=O)COc4ccccc4F)c3)cc(=O)n2c1 | -4% | -13% | nt | -20% | 7 | nt
O=C(CCNS(=O)(=O)c1ccc(Cl)cc1)N1CCN(Cc2ccccc2)CC1 | 1% | -17% | -9 | -24% | -6 | -2
COc1ccc(Cl)cc1NC(=O)Cn1c(=O)n2nc(-c3ccccc3)nc2c2ccccc21 | -1% | -24% | nt | -5% | 9 | nt
CCOc1cccc(-c2nnc3sc(-c4cc(OC)c(OC)c(OC)c4)nn23)c1 | -4% | ? | 3 | ? | 3 | 32
CCOC(=O)c1sc2nc(C)nc(NCc3ccc(F)cc3)c2c1C | nt | 26µM* | 36 | 26µM* | -5 | ?
Cc1noc(C)c1NC(=O)N(C)C[C@@H]1Oc2ncc(Br)cc2C(=O)N([C@@H](C)CO)C[C@@H]1C | -2% | 39% | 8 | -1% | -2 | 25
CCc1c(C(=O)NNC(=S)Nc2ccc(S(=O)(=O)Nc3ncccn3)cc2)csc1C | 5% | 9% | -20 | 7% | 3 | -22
Cc1cc(C(=O)CCC(=O)NCC(=O)Nc2c(C)cccc2C)c(C)s1 | 8% | ? | -3 | ? | 4 | -23
Cc1ccc(Cl)cc1N1CCN(C(=O)c2cc(S(=O)(=O)N3CCCCCC3)cn2C)CC1 | 0% | ? | nt | ? | -3 | nt
Cc1nc2ccc(S(=O)(=O)NC(CC(C)C)C(=O)NCc3ccc(Cl)cc3)cc2s1 (stereo not drawn) | -3% | -62% | nt | ? | 5 | nt
CC(=O)c1ccc(Nc2nc(-c3ccccc3)nc3ccccc23)cc1 | nt | 21µM* | 27 | ? | 3 | -60*
